Reference: PubChem BioAssay AID1362 (SRMLSC, 2008)
About 4,000 (2.1%) of roughly 190,000 compounds were called active. No stated cut-off is given here; in the data, active means inhibition above about 58%; inactive means the rest, inconclusive results apart; tested in S. cerevisiae. This excerpt belongs to a sample that is enriched for actives.

Experiment: growth inhibition of WT strain, primary screen, mitochondrial fusion inhibitor project, WT and mutant strains, chemical genetic (AID 1362)
Conditions: mitochondrial fusion phenotypic screen, at 10 µM
[1] = WT strain, growth inhibition, stronger effect = higher value

Compound | inhibition [1] | inhibition (mutant strain inhibition) [%]
c1ccc(Nc2nc(-c3ccncc3)cs2)nc1 | 23.8% (inactive) | 27.6
Cc1cc(C)cc(OCC(=O)Nc2ccc(S(=O)(=O)Nc3ccccn3)cc2)c1 | -6.39% (inactive) | -7.44
O=C(CCCn1c(=O)c2sccc2n(CC(=O)NCC2CCCO2)c1=O)NCc1ccco1 (stereo unspecified) | 2.48% (inactive) | 3.2
FC(F)(F)COc1nc(N2CCCCC2)nc(N2CCNCC2)n1 | 3.34% (inactive) | 2.8
O=C(O)C1CC=CCC1C(=O)Nc1ccccc1C(=O)N1CCN(c2ccccc2)CC1 (stereo unspecified) | -12.3% (inactive) | -3.47
O=C(COc1ccc(Cl)cc1)N1CCN(c2cccc(C(F)(F)F)c2)CC1 | 59.2% (active) | 27.3
CC(C)(C)NC(=O)C(=O)NN=C1CCCCCCC1 | -0.12% (inactive) | 9.74
O=[N+]([O-])c1ccc(F)cc1Oc1nc(-c2cccnc2)nc2ccccc12 | 2.1% (inactive) | 3.69
O=[N+]([O-])c1ccccc1NCc1ccc(Cl)cc1 | 21.2% (inactive) | 13.9
CCc1nc2ccccc2c(C(=O)NCc2ccc(OC)cc2)c1C | -7.63% (inactive) | -13.1
O=C(CCCN1C(=O)/C(=C/c2ccccc2)SC1=S)Nc1ccc(O)cc1 | -11.2% (inactive) | 6.5
C/C(=N\NC(=S)NCc1ccccc1)c1ccc(Cl)cc1 | 31.1% (inactive) | 21.1
COc1cccc(-c2nc(S(=O)(=O)c3ccccc3)c(N3CCOCC3)o2)c1 | -12% (inactive) | -5.11
Cc1ccc(Sc2cc(N3CCOCC3)nc(-c3ccccc3)n2)cc1 | -0.33% (inactive) | 3.68
Cc1cc(C)cc(NS(=O)(=O)c2ccc(Oc3ncc(C(F)(F)F)cc3Cl)cc2)c1 | 75.5% (active) | 23.7
CCOc1ccc(-c2n[nH]c(C)c2-c2ccccn2)c(O)c1 | -20.5% (inactive) | 3.26
CC(=O)c1cnc(-c2ccccc2)s1 | 3.8% (inactive) | -4.54
Cc1cccc(N=C2NN=C(c3c[nH]c4ccccc34)CS2)c1 | 13.8% (inactive) | -10.5
CC(C)(C)c1ccc(Oc2ccc(N)cc2)cc1 | 54.8% (inactive) | 38
Cc1ccc(/C=N/NC(=O)COc2ccccc2-c2ccccc2)cc1 | 93.7% (active) | 20.8
COc1cc(CNC2CCCCC2)c(Br)cc1OC1CCCC1 | 18.3% (inactive) | 20.6
Cc1ccc(NC2=C(Cl)C(=O)OC2OC(=O)c2ccccc2C)cc1 (stereo unspecified) | 72.2% (active) | 69

Compound | inhibition [1] | inhibition (mutant strain inhibition) [%]
CC(C)C(=O)NCc1cc(-c2ccc(Cl)cc2)no1 | 1.64% (inactive) | -1.57
COc1ccc(NC(=O)CCNS(=O)(=O)c2ccc3c(c2)c(=O)n(C)c(=O)n3C)cc1OC | -9.99% (inactive) | 2.95
CCCc1ccc(OCC(=O)NNC(=S)NC(=O)c2ccco2)cc1 | 87.8% (inactive) | 88.2
CC(=O)NC(Cc1ccc(F)c(F)c1)C(=O)NC1CCN(c2nnnn2-c2ccccc2)CC1 (stereo unspecified) | -2.05% (inactive) | 7.21
O=C(Nc1nnc(-c2ccccc2)o1)c1cc(-c2cccs2)nc2ccccc12 | 70.4% (active) | 64.4
Cc1ccc(Nc2ccccc2N)cc1 | 48.4% (inactive) | 33.4
CCOC(=O)c1ccccc1NS(=O)(=O)c1ccc(OC)cc1 | 38% (inactive) | 30.7
Cc1cccc(-c2ncc(CN3CCC(CO)(CCCc4ccccc4)CC3)cn2)c1 | 84.8% (active) | 70.5
CCCNC(=O)CN(Cc1ccccc1F)S(=O)(=O)c1ccc(C)cc1 | -13.2% (inactive) | -40.4
CC(/C=C/c1ccccc1)=N\NC(=O)C1CC1(C)c1ccccc1 (stereo unspecified) | 71.7% (active) | 59.3
CC(CO)NCC12CC3CC(CC(C3)C1)C2 (stereo unspecified) | -17.6% (inactive) | -8.59
O=C(CCn1ccc([N+](=O)[O-])n1)Nc1nccs1 | -14.4% (inactive) | 2.54
CC(=O)Nc1ccccc1OC(C)C(=O)N1CCC(C)CC1 (stereo unspecified) | -7.46% (inactive) | 7.56
Cc1cc(C)n(-c2nc(SCC(=O)N3CCCC3)c3c4c(sc3n2)CCCC4)n1 | 62% (active) | 38.4
COc1ccc(OC)c(C(=O)CSc2nnc(-c3cccs3)o2)c1 | -7.87% (inactive) | -26.6
c1ccc2sc(NN=C3CCCC3)nc2c1 | 1.96% (inactive) | -13.6
CCN(CC)C(=O)Oc1ccc(OC(=O)N(CC)CC)cc1 | -3.56% (inactive) | 8.46
CC(C)Cn1c(N)c(C(=O)NCc2cccs2)c2nc3ccccc3nc21 | 3.94% (inactive) | 7
CN(C)CCCN(C(=O)COc1ccccc1)c1nc2c(Cl)cccc2s1 | -5.71% (inactive) | 13.3
CSc1cc(C)[nH]c(=O)n1 | -8.71% (inactive) | -7.11
CCOC(=O)c1cnc(-n2nc(C)cc2C)nc1NNc1cc(C)nc(-c2ccccc2)n1 | 62.1% (active) | -11.2
Clc1cccc(-c2nc(NCC3CCCO3)c3ccccc3n2)c1 (stereo unspecified) | 74.2% (active) | 68.9

Compound | inhibition [1] | inhibition (mutant strain inhibition) [%]
COCCN(C(=O)c1ccccc1F)c1c(N)n(Cc2ccccc2)c(=O)[nH]c1=O | 4.27% (inactive) | 0.13
CN(NC(=O)C1CC(=O)N(c2ccccc2)C1)C1=NS(=O)(=O)c2ccccc21 (stereo unspecified) | -6.62% (inactive) | 8.77
C/C(=N\NC(=O)c1cccc(N2CCCC2=O)c1)c1ccc(N)cc1 | -2.44% (inactive) | -3.4
CSC1=N/C(=C\c2ccc3c(c2)OCO3)C(=O)S1 | 6.07% (inactive) | -0.28
COc1cc(C)c(S(=O)(=O)N2CCOCC2)c(C)c1C | -12.4% (inactive) | -18.1
Cc1c(Cl)cccc1NC(=S)N(Cc1ccccc1)Cc1cccnc1 | 32.8% (inactive) | 35.6
O=C1OC(OC(=O)c2ccccc2Br)C(N2CCOCC2)=C1Cl (stereo unspecified) | -3.78% (inactive) | 5.3
COc1ccc(NC(=O)COc2ccc(C(=O)OCC(=O)N(C)C3CCS(=O)(=O)C3)cc2OC)cc1 (stereo unspecified) | -3.64% (inactive) | 1.53
COc1ccccc1NC(=S)N1CCC(NC(=O)C23CC4CC(CC(C4)C2)C3)CC1 | -5.17% (inactive) | 19
Cc1ccccc1NCC(=O)N/N=C\c1ccc([N+](=O)[O-])s1 | 66.5% (active) | 43.8
O=C(COC(=O)Cc1ccc(Br)cc1)Nc1c(F)c(F)c(F)c(F)c1F | 19.9% (inactive) | 7.41
CN(C)CC(O)COc1ccc(C(C)(C)c2ccc(OCC(O)CN(C)C)cc2)cc1 (stereo unspecified) | -19.2% (inactive) | -3.67
Cc1ccsc1C(=O)N/N=C/c1ccc([N+](=O)[O-])cc1 | -11.5% (inactive) | -7.32
COc1ccc(NC(=O)c2ccccc2CC[N+](=O)[O-])cc1 | 1.85% (inactive) | 1.42
CCn1nccc1C(=O)Nc1ccc(Cl)c(Cl)c1 | 27.7% (inactive) | 28.1
CC(NCc1nc2ccccc2n1C)C12CC3CC(CC(C3)C1)C2 (stereo unspecified) | 30.5% (inactive) | 16.6
Cc1ccc(C(NC(=O)N2CCCC2)C(Cl)(Cl)Cl)cc1F (stereo unspecified) | 10.1% (inactive) | 18.2
O=S(=O)(NCCOc1cccc2cccnc12)c1ccc(F)cc1 | 0.13% (inactive) | 5.48
O=C(Nc1ccc2ccccc2c1)Nc1ccc2snnc2c1 | 88.1% (active) | 77.8
Cc1cccc(C(=O)NCC(=O)OCC(=O)N2CC3(C)CC2CC(C)(C)C3)c1 (stereo unspecified) | -4.43% (inactive) | 5.06
CC(NC(=S)Nc1ccccc1)C1COc2ccccc2O1 (stereo unspecified) | 5.96% (inactive) | 2.67
COC(=O)C1=C(C(=O)c2ccc(C)cc2)C(c2ccccc2)n2nnnc2N1 (stereo unspecified) | 11.5% (inactive) | 4.37

Compound | inhibition [1] | inhibition (mutant strain inhibition) [%]
CCS(=O)(=O)Nc1cccc(-c2cc(-c3ccccc3)c3cc(C)ccc3n2)c1 | 69.3% (active) | -17.6
Cc1ccc(-n2[nH]c(C)c(/C=N/N3C(=O)c4cccc5cccc(c45)C3=O)c2=O)cc1 | 13.3% (inactive) | 13
COCCC(=O)Nc1ccc2c(c1)CN(C(=O)CCOC)CC2 | -15.9% (inactive) | -11.2
O=C(CSc1ncn[nH]1)NCc1ccc2c(c1)OCO2 | -7.65% (inactive) | 6.4
Cc1ccc(-n2nc3c(c2NC(=O)c2ccc4c(c2)OCO4)CSC3)c(C)c1 | 84% (active) | 3.65
CCNC(=S)Nc1cccc(Cl)c1C | 12.8% (inactive) | 23.6
Cc1ccc(NC(=S)NCc2ccccc2Cl)c(C)c1 | 41% (inactive) | -1.48
CS(=O)(=O)N(CC(=O)NC1CCCC1)Cc1ccc(F)cc1 | 1.23% (inactive) | -0.09
COC(=O)CNC(=O)c1ccc(OC2CCN(C(=O)C3CC3)CC2)cc1 | 1.17% (inactive) | 10.2
Cc1ccc(C2C3=C(Nc4[nH]n(-c5ccccc5)c(=O)c42)c2ccccc2C3=O)cc1 (stereo unspecified) | -0.51% (inactive) | -6.48
CC(=O)OC(COc1ccc(F)cc1)Cn1cnc2ccccc21 (stereo unspecified) | -0.37% (inactive) | 4.78
CCOC(=O)c1[nH]ncc1CN1CCCC(C(=O)c2ccc(OC)cc2C)C1 (stereo unspecified) | 3.7% (inactive) | 9.86
CCOC(=O)/C(=C\c1ccc([N+](=O)[O-])cc1)C(=O)c1cc(C(C)=O)c(Nc2ccccc2)s1 | 84.2% (active) | 50.2
O=C1Nc2ccc([N+](=O)[O-])cc2C1=Nc1cccc(CO)c1 | 0.18% (inactive) | 6.98
CC(=O)NC(NC(=S)Nc1c(C)n(C)n(-c2ccccc2)c1=O)C(Cl)(Cl)Cl (stereo unspecified) | 15.8% (inactive) | 0.58
Cc1ccc(Nc2ccc(C(N)=O)cc2[N+](=O)[O-])cc1 | 2.16% (inactive) | -8.75
COCCCNC(=S)N(Cc1ccccc1)Cc1ccc(F)cc1 | 31.2% (inactive) | 41.6
COc1ccc(N2CCN(CCNC(=O)c3nnc(Cc4c(F)cccc4Cl)o3)CC2)cc1 | 82.5% (active) | -0.13
CS(=O)(=O)N1CCc2cc(C(=O)Nc3ccccc3)ccc21 | -2.67% (inactive) | -18.5
Cc1ccc(-c2csc(N(Cc3ccco3)C(=O)c3cccs3)n2)cc1 | 67.6% (active) | 34.4
O=C(N/N=C/c1ccc([N+](=O)[O-])cc1)c1c[nH]c2ccccc12 | -8.33% (inactive) | 14.7
Cc1nnc(SCC(=O)N2c3ccccc3C(C)(c3ccc(Cl)cc3)CC2(C)C)s1 (stereo unspecified) | 68.9% (active) | 10.2
